# Source: PubChem BioAssay (NCATS)
# The source made the active and inactive calls. The rule behind the calls is not given here.
# Assay: Immunotoxin (HA22) sensitization/mitigation study. Vehicle arm (PBS) (AID 1159510)
# Settings: cancer cells viability with PBS vehicle (HA22 study); series mostly up to 46.1 µM; viability (% of control): at the top concentration
# Potency is the fitted concentration of half-maximal effect.
Structure (SMILES),viability (% of control),Potency
OCCn1cc(-c2ccc3c(c2)CCC3=NO)c(-c2ccncc2)n1,98.3% (inactive),–
O=C(O)[C@@H](c1ccc(OCc2ccc3ccccc3n2)cc1)C1CCCC1,99.7% (inactive),–
Cc1ccc(NC(=O)c2cccc(C(C)(C)C#N)c2)cc1Nc1ccc2ncn(C)c(=O)c2c1,–,23.5 µM (active)
Cc1cc(C=c2sc3nc4ccccc4n3c2=O)c(C)n1-c1ccccc1,–,18.7 µM (active)
Cc1n[nH]c(C)c1Cc1sc2c(c1C(=O)N1C[C@H](O)CO1)c(=O)n(C)c(=O)n2CC(C)C,–,0.0019 µM (active)
c1ccc(-c2nn3c(c2-c2ccnc4cc(OCCN5CCOCC5)ccc24)CCC3)nc1,–,26.4 µM (active)
O=C(C=Cc1c(C(=O)O)[nH]c2cc(Cl)cc(Cl)c12)Nc1ccccc1,109% (inactive),–
O=C(O)c1ccc2cc(-c3ccc(O)c(C45CC6CC(CC(C6)C4)C5)c3)ccc2c1,–,0.0935 µM (active)
Cc1cc(-c2ccc(CC(=O)Nc3ccc(-c4cccnc4)cc3)cc2)ccn1,–,18.7 µM (active)
c1cc(-c2cnn3cc(-c4ccc(OCCN5CCCCC5)cc4)cnc23)ccn1,–,2.64 µM (active)
Fc1cc(-c2cccc3ncc(-c4cnn(C5CCNCC5)c4)nc23)cc(F)c1CN1CCOCC1,–,23.5 µM (active)
Cn1cc(-c2[nH]c3cc(NC(=O)[C@H](N)C4CCCCC4)cc4c3c2C=NNC4=O)cn1,–,0.59 µM (active)
CNC(=O)c1cc(Oc2ccc(NC(=O)Nc3cc(C(C)(C)C)nn3-c3ccc4ncccc4c3)c(F)c2)ccn1,–,6.62 µM (active)
Cc1ccc(C(=O)Nc2cccc(C(F)(F)F)c2)cc1-c1ccc2nc(NCCN3CCOCC3)ncc2c1,–,14.8 µM (active)
O=C(NCCS(=O)(=O)c1ccc(C(F)(F)F)cn1)c1ccc(Cl)cc1,102% (inactive),–
CCc1cc(-c2n[nH]c(C)c2-c2ccc3c(c2)OCCO3)c(O)cc1O,–,16.6 µM (active)
COc1ccc(C=Cc2cc(OC)c(OC)c(OC)c2)cc1O,1.65% (inactive),–
COc1c(Cl)cc2c([nH]c3cnccc32)c1NC(=O)c1cccnc1C,93.9% (inactive),–
CCC1(Cc2ccc(N)cc2)CCC(=O)NC1=O (stereo not given),98.3% [at 92.2 µM] (inactive),–
O=C(C=Cc1cccc(S(=O)(=O)Nc2ccccc2)c1)NO,–,0.264 µM (active)

Structure (SMILES),viability (% of control),Potency
CCCCc1ccc(NS(=O)(=O)c2ccc(C)c(C(=O)N3CCN(c4cccc(C)c4C)CC3)c2)cc1,–,20.9 µM (active)
O=C(C=Cc1cccnc1)NCCCCC1CCN(C(=O)c2ccccc2)CC1,3.48% (inactive),–
CN(C)CCCN=c1c2ccccc2n(C)c2[nH]c(=O)n(C)c(=O)c12,–,7.43 µM (active)
CCCCCCCCCCCCCC(=O)N[C@H](CO)[C@H](O)c1ccc([N+](=O)[O-])cc1,–,16.6 µM (active)
O=c1[nH]nc(Sc2ncc([N+](=O)[O-])s2)n1-c1ccc2c(c1)OCCO2,–,0.264 µM (active)
O=C(O)CCc1ccc(NCc2cccc(Oc3ccccc3)c2)cc1,96% (inactive),–
CCN(CC)CCOc1ccc(Nc2ncc3cc(-c4c(Cl)cccc4Cl)c(=O)n(C)c3n2)cc1,–,1.18 µM (active)
CC(=O)N(C)C1(c2ccccc2)CCN(CCC[C@]2(c3ccc(Cl)c(Cl)c3)CCCN(C(=O)c3ccccc3)C2)CC1,–,13.2 µM (active)
N#CCNC(=O)c1ccc(-c2ccnc(Nc3ccc(N4CCOCC4)cc3)n2)cc1,–,5.26 µM (active)
Cc1ccc(-c2ncn(-c3ccc(Nc4nccc(-c5cccc(N6CCOCC6)c5)n4)cc3)n2)cn1,–,0.0264 µM (active)
C[C@]1(CO)CN(c2cc(C(=O)Nc3ccc4c(c3)-c3c(c(C(N)=O)nn3-c3ccc(F)cc3)CC4)c(Cl)cn2)C[C@@]1(C)CO,–,3.32 µM (active)
COC(=O)C1=C(C)NC(C)=C(C(=O)OCCCN2CCC(c3ccccc3)(c3ccccc3)CC2)[C@H]1c1cccc([N+](=O)[O-])c1,–,16.6 µM (active)
CN1CCN(c2ccc3nc(-c4c(N)c5c(F)cccc5[nH]c4=O)[nH]c3c2)CC1,–,1.66 µM (active)
CC(C)[C@H](CO)Nc1nc(Nc2ccc(C(=O)O)c(Cl)c2)c2ncn(C(C)C)c2n1,110% (inactive),–
CCC1(O)CC2CN(CCc3c([nH]c4ccccc34)[C@@](C(=O)OC)(c3cc4c(cc3OC)N(C=O)[C@H]3[C@](O)(C(=O)OC)[C@H](OC(C)=O)[C@]5(CC)C=CCN6CC[C@]43[C@@H]65)C2)C1 (stereo not given in full),–,0.0017 µM (active)
C=CCc1cccc(/C=N/NC(=O)CN2CCN(Cc3ccccc3)CC2)c1O,–,4.69 µM (active)
CCc1cc(Nc2nccc(-c3c(-c4ccc(OC)c(C(=O)Nc5c(F)cccc5F)c4)nc4ccccn34)n2)c(OC)cc1N1CCC(N2CCN(S(C)(=O)=O)CC2)CC1,–,3.72 µM (active)
C[C@@H]1CCN(C(=O)CC#N)C[C@@H]1N(C)c1ncnc2[nH]ccc12,111% (inactive),–
COc1ncc(-c2ccc3nccc(-c4ccnnc4)c3c2)cc1NS(=O)(=O)c1ccc(F)cc1F,–,0.418 µM (active)
CC1(C)OC2=C(C(=O)c3ccccc3C2=O)[C@H](NCc2ccccc2)[C@H]1O,–,2.64 µM (active)
